F-actin modifier: alters cytoskeleton assembly in HUVEC cells; HUVEC TNFa F-actin phalloidin imaging, high content; inhibition, % at 2 µM; 0.18% of 91,000 active;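 active = inhibition above the batch mean plus 3 SD and confirmed as a hit by visual image inspection, cut at about 30% in these data, passing the limit was not always enough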
CYP2C9 inhib: inhibitors of human CYP2C9; AID 777; P11712; CYP2C9 Supersomes, luciferin-H conversion, luminescence; 20% of 96,000 active; inhibition, % at 5 µM;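 active = blocking of liver enzyme CYP2C9 beyond about 50% at 5 µM, limit read from the data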
Target sequence (P11712 whole entry, looked up): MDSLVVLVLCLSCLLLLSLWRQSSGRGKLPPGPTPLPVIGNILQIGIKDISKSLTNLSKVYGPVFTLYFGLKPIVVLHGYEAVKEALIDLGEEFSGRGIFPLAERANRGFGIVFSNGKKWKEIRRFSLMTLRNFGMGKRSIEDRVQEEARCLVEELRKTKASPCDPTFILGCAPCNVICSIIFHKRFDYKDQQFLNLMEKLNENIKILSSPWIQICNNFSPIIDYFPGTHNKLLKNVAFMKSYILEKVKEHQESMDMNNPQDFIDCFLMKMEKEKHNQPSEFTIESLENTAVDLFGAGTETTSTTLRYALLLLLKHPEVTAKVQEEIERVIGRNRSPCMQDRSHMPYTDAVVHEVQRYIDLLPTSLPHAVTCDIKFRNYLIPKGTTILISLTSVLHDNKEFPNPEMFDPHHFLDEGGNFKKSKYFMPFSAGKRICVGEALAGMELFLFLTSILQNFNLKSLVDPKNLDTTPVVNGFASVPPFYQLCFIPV
CYP2C19 activ: activators of human cytochrome P450 2C19; P33261; recombinant CYP2C19, luciferin-H EGE luminescence; hits give high values; 0 = fully inhibited enzyme, 1 = untreated enzyme; activation factor at 5 µM; 96,000 tested, under 10 active; AID 1025;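 active = activation factor of at least 2 at 5 µM in the primary screen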;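 note: 0 = wells with 2.5 mM tranylcypromine and 1 = vehicle-only wells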
E-sel TNF inh: TNF alpha driven E-selectin expression inhibition. 0.71% of 120,000 active. HUVEC TNFa-induced E-selectin immunofluorescence, high content. inhibition, % at 2 µM;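 active = inhibition above the batch mean plus 3 SD, and confirmed as a hit on visual image review, cut at about 43% in these data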;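 note: 0% = TNF-stimulated DMSO wells and 100% = unstimulated control wells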
CYP2C9 activ: increases human cytochrome P450 2C9 activity | recombinant CYP2C9, luciferin-H conversion, luminescence; hits give high values; factor 1 = untreated enzyme, 0 = blocked | activation factor at 5 µM | 1.4% of 96,000 active | AID 1024;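 active = activation factor of 2 or more for CYP2C9 at a 5 µM dose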;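 note: 0 = sulfaphenazole-blocked wells and 1 = vehicle-only wells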
CYP2C19 inhib: inhibitors of human CYP2C19. P33261. CYP2C19 Supersomes, luciferin-H EGE luminescence, 30 min. inhibition, % at 5 µM. 21% of 96,000 active;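 active = CYP2C19 inhibition above a set limit at 5 µM in the primary screen, cut at about 50% in these data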;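 note: plate controls were negative control wells for no effect and 2.5 mM tranylcypromine positive control for full effect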
Numbers without * were called inactive; . = no result given. An excerpt weighted towards active compounds, which were near 22% of everything screened.

SMILES	F-actin modifier	CYP2C9 inhib	CYP2C19 activ	E-sel TNF inh	CYP2C9 activ	CYP2C19 inhib
CCOc1cc(-c2nc3c(C)cccn3c2NCC2CCCO2)ccc1O (stereo unspecified)	-14	12	0.7	21	0.9	28
Clc1ccc2c(c1)C(c1ccccc1Cl)=NCc1nnc(N3CCN(CCOc4ccccc4)CC3)n1-2	.	.	.	-29	.	.
CCC(=NCc1ccc2c(c1)OCO2)c1c(O)n(C2CCCCC2)c(=O)[nH]c1=O	23	100*	0	0	0	99*
COc1ccc(CCNCc2ccncc2)cc1OC	-18	52*	0.3	-2	0.5	66*
Cc1cc(C(=O)N2CCC3(CC2)OCCO3)cs1	-5	-8	0.3	-13	1.1	74*
O=C(CCCOc1ccc(Cl)cc1Cl)N1CCC2(CC1)OCCO2	4	45	0.3	4	0.6	74*
CN1CCC2(CC1)CC(NC=O)c1ccccc1O2 (stereo unspecified)	.	.	.	16	.	.
O=C(NCC(c1cccnc1)N1CCN(c2ccccc2F)CC1)Oc1ccccc1 (stereo unspecified)	-11	85*	0.2	1	0.1	78*
O=C1CN(C(=O)CN2CCCCC2)C(c2ccccc2)c2cc(Br)ccc2N1 (stereo unspecified)	3	23	0.8	13	0.8	22
Cc1ccc(-n2nc(C)c(C3C(C#N)=C(N)Oc4c3c(=O)oc3ccccc43)c2Cl)cc1 (stereo unspecified)	28	98*	0.6	-9	0	41
CC(=O)NC1CC2CCCC(C1)N2 (stereo unspecified)	67*	0	0.9	-12	1	6
CC(C)Oc1ccc(C2C(C#N)=C(N)Oc3c2c(=O)oc2ccccc32)cc1 (stereo unspecified)	-23	90*	1	-3	0.1	-4
COc1ccc(CCN(C)Cc2ccncc2)cc1OC	3	67*	0.2	-3	0.3	82*
O=C1NC(=O)N(Cc2ccco2)C(=O)/C1=C/c1cccn1CCOc1ccccc1Cl	.	.	.	-11	.	.
O=C(CSC1c2ccccc2-c2ccccc21)N/N=C/c1ccccc1O	10	53*	0.4	18	0.5	59*
FC(F)(F)c1ccc2c(c1)NP(=S)(N1CCOCC1)c1nccn1-2 (stereo unspecified)	.	48	0.4	-21	0.5	61*
O=C(COc1ccccc1)N1CCN(Cc2c[nH]c3ccccc23)CC1	.	12	1	-40	0.9	3
Cc1ccccc1C(=O)NC(Oc1ccccc1)C(Cl)(Cl)Cl (stereo unspecified)	.	.	.	19	.	.
Cn1c(=O)cc(OCC(=O)N2CCC3(CC2)OCCO3)c2ccccc21	.	-39	0.7	-22	1.4	34
FC(F)(F)c1ccc2c(c1)N(CCCN1CCN(CCCl)CC1)c1ccccc1S2	11	-6	0.5	10	1.1	50*
CC(=O)c1c(C)[nH]c(C(=O)N2CCC3(CC2)OCCO3)c1C	14	-1	0.5	.	1	54*
C=CCn1c(O)c(C(C)=NCc2cccnc2)c(=O)[nH]c1=O	20	8	0.3	-5	0.9	68*
CC1=NCCc2c1[nH]c1ccccc21	.	.	.	9	.	.
CCn1c(=O)n(CC(=O)N2CCC3(CC2)OCCO3)c(=O)c2ccccc21	-1	3	0.5	.	1	48
O=C(Cc1cccs1)N1CCC2(CC1)OCCO2	4	-14	0.2	-22	1.1	80*
SMILES	F-actin modifier	CYP2C9 inhib	CYP2C19 activ	E-sel TNF inh	CYP2C9 activ	CYP2C19 inhib
CCc1ccc(-n2c(O)c(/C=N/NC(=O)c3ccncc3)c(=O)[nH]c2=O)cc1	.	.	.	13	.	.
O=C(Nc1cccc2ccccc12)c1nn(C23CC4CC(CC(C4)C2)C3)cc1Br	-14	3	0.6	-28	1	36
c1ccc(C2OCCN3CCCCC23)cc1 (stereo unspecified)	.	.	.	-20	.	.
O=c1[nH]c(=O)n(CCC2=CCCCC2)c(O)c1C=NCCN1CCNCC1	22	24	1	.	0.8	3
OC1(c2ccc(F)cc2)CC2CCC(C1)N2Cc1nnnn1C1CCCCC1 (stereo unspecified)	.	43	0.5	.	0.6	50*
O=c1[nH]c(=O)n(-c2ccc(F)cc2)c(O)c1C=Nc1ccccc1N1CCCC1	14	2	1	-10	1	2
O=C(Cn1cnc2ccccc2c1=O)NCC(=O)N1CCC2(CC1)OCCO2	-25	-18	1.2	-18	1.2	-20
C=CCn1c(O)c(C(C)=NCCO)c(=O)[nH]c1=O	-30	5	1	-81	1	-2
COC(=O)c1ccccc1N=Cc1c(O)[nH]c(=S)[nH]c1=O	.	.	.	8	.	.
COc1cc(OC)c(OC)cc1CNCCc1ccc(OC)c(OC)c1	.	-3	1.1	-51	1	-8
O=C(Cc1ccccc1)N1CCN(Cc2c[nH]c3ccccc23)CC1	-21	46	0.4	7	0.5	62*
CCOc1cc2[nH]c(=S)n(CCCC(=O)N3CCC4(CC3)OCCO4)c(=O)c2cc1OCC	2	55*	0.5	-2	0.4	52*
OCCN1C2CCC1CC(O)(c1ccc(F)cc1)C2 (stereo unspecified)	-1	-5	0.9	-15	1	7
O=C1/C(=C/c2ccc([N+](=O)[O-])cc2)N2CCC1CC2	.	.	.	-14	.	.
O=C(c1cc(Br)ccc1Cl)N1CCC2(CC1)OCCO2	-21	54*	0	-14	0.5	98*
COCCOC(=O)C1=C(N)Oc2c(c(=O)oc3ccccc23)C1c1ccncc1 (stereo unspecified)	30	97*	0	0	0	96*
CCOc1cc(C(=O)N2CCC3(CC2)OCCO3)cc(OCC)c1OCC	-4	14	0.7	-19	0.9	25
COc1ccc(C2C(C#N)=C(N)Oc3c2c(=O)oc2ccccc32)cc1Cn1cc([N+](=O)[O-])cn1 (stereo unspecified)	7	97*	0.7	-38	0	33
O=C(c1cnn2c(C(F)(F)F)cc(-c3ccccc3)nc12)N1CCC2(CC1)OCCO2	-8	14	0.8	8	0.9	23
Cn1c(=O)cc(OCCCC(=O)N2CCC3(CC2)OCCO3)c2ccccc21	14	0	0.9	9	1	8
COc1ccc(N2CCN(C(CNC(=O)Oc3ccccc3)c3cccnc3)CC2)cc1 (stereo unspecified)	1	-2	0.9	-11	1	7
CCCC(C)C1C(C#N)=C(N)Oc2c1c(=O)oc1ccccc21 (stereo unspecified)	-19	70*	0.8	3	0.3	22
O=C(Cn1ncc2c3ccccc3n(Cc3ccccc3)c2c1=O)N1CCC2(CC1)OCCO2	.	53*	0.8	.	0.5	22
Brc1ccc(CN2CCNCC2)s1	14	18	0.9	3	0.8	11
CN1C(=O)C(=Cc2ccccc2Oc2ccc(Cl)c(F)c2)C(=O)N(C)C1=O	-17	57*	0.9	-21	0.4	7
CCOC(=O)c1[nH]c(C)c(C(=O)N2CCC3(CC2)OCCO3)c1C	1	13	0.8	.	0.9	17

Screening data as filed in PubChem.
